Data taken from PubChem BioAssay AID521 (Sanford-Burnham Center for Chemical Genomics, 2006).
Screen size: about 110,000 compounds; about 730 (0.66%) were called active. The sample holds actives, similar compounds and a random draw of the others, so the mix is not that of the screen. No stated cut-off is given here; in the data, active means inhibition above about 50%; inconclusive means no clear call, values can overlap the other calls; inactive means below that.

What follows are compounds tested against Tyrosine-protein phosphatase non-receptor type 7 (Homo sapiens) (UniProt P35236) (assay: inhibitors of human HePTP phosphatase, primary screen, biochemical, absorbance, leukemia target (AID 521;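 further: plate controls were vehicle for no effect and reference inhibitor for full effect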)). Conditions: recombinant HePTP phosphatase activity, OD absorbance; at 20 µM; hits give high values.
Sequence of Tyrosine-protein phosphatase non-receptor type 7 (Homo sapiens) (P35236 whole entry, looked up): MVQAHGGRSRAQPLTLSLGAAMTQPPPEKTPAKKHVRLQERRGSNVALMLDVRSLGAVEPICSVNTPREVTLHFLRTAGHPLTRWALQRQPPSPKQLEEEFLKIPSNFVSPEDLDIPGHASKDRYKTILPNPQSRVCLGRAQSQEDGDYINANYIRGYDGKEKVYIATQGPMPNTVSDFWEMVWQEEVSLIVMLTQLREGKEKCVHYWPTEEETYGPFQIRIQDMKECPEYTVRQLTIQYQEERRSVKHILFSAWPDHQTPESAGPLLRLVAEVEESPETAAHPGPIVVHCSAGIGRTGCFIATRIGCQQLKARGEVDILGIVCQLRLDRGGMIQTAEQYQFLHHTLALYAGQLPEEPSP
With `CC1(C)Cc2ccccc2C(N/N=C/c2c(O)ccc3ccccc23)=N1` the inhibition was 5% (inactive).
With `Nn1c(NCc2ccccc2)nc2ccccc21` the inhibition was -4.8% (inactive).
`CCOc1ccc2cc(S(=O)(=O)NCC3CCCO3)ccc2c1` (stereo not drawn) was tested, and the inhibition was 0.1% (inactive).
In the case of `Cc1ccc(S(=O)(=O)Nc2ccc(NC(=O)C3C4C=CC(O4)C3C(=O)O)cc2)cc1` (stereo not drawn), the inhibition is reported as -5.5% (inactive).
In the case of `COC(=O)c1cc(NC(=O)c2ccc(-c3cc(Cl)ccc3Cl)o2)cc(C(=O)OC)c1`, the inhibition is reported as -24.3% (inactive).
With `Cc1cccc(N2C(=O)S/C(=C/c3ccc(N(C)C)cc3)C2=O)c1` the inhibition was -1.4% (inactive).
`COc1ccc(Cl)cc1C(=O)Nc1ccc2c3c(cccc13)CC2` was tested, and the inhibition was -1.6% (inactive).
In the case of `COC(=O)c1ccccc1NC(=O)c1ccc(Cl)cc1`, the inhibition is reported as 72.5% (active).
`Cc1cc(NC(=O)C2CC3CCC2C3)no1` (stereo not drawn) was tested, and the inhibition was -16.7% (inactive).
`COc1ccc2ccccc2c1/C=N/NC(=O)c1cc(C)[nH]n1` was tested, and the inhibition was 0.2% (inactive).
`Cc1oc2ccc(OCC(=O)c3ccccc3)cc2c1C(=O)O` was tested, and the inhibition was 6.3% (inactive).
In the case of `COc1ccc(C=Nc2ccc(Sc3ccc([N+](=O)[O-])cc3)cc2)cc1OC`, the inhibition is reported as -1.2% (inactive).
In the case of `COc1ccc(NC(=O)c2cccc(F)c2)cc1OC`, the inhibition is reported as 9.7% (inactive).
With `CC(=O)C1=C(O)C(=O)N(CCN2CCNCC2)C1c1ccc(C)cc1` (stereo not drawn) the inhibition was 6% (inactive).
For `Cc1cc(C)c2oc(-c3ccc(NC(=O)c4cc5ccccc5o4)cc3O)nc2c1`, the inhibition was -0.1% (inactive).
In the case of `COC(=O)c1c(-c2ccc(Br)cc2)csc1NC(=O)CCCC(=O)O`, the inhibition is reported as 8.8% (inactive).
In the case of `O=[N+]([O-])c1ccc(C2SCCN2S(=O)(=O)c2ccc3ccccc3c2)cc1` (stereo not drawn), the inhibition is reported as 6.4% (inactive).
With `O=C1NC(c2ccc(Br)cc2)=N/C1=C/c1ccccc1` the inhibition was -7.8% (inactive).
For `O=C(CCc1ccccc1)Nc1ccc(Cl)cc1`, the inhibition was 5.1% (inactive).
For `COc1ccc(C(=O)Nc2ccccc2C(=O)NCc2ccco2)cc1`, the inhibition was 4.8% (inactive).
`COc1ccc(CCNC(=O)COc2ccc(Br)cc2)cc1OC` was tested, and the inhibition was -20% (inactive).
`CCOc1ccccc1NC(=O)c1c(NC(=O)c2cccs2)sc2c1CCC(C)C2` (stereo not drawn) was tested, and the inhibition was 74.5% (active).
`O=C(O)c1cc(-c2ccc(C=C3C(=O)c4ccccc4C3=O)o2)ccc1O` was tested, and the inhibition was 102% (active).
With `O=C(Nc1cccc(NC(=O)c2ccc(Cl)cc2Cl)c1)c1ccc(-c2ccc([N+](=O)[O-])cc2)o1` the inhibition was 5.5% (inactive).
`CN(C)c1ccc(/C=C2\SC(=S)N(c3cccc(C(=O)O)c3)C2=O)cc1` was tested, and the inhibition was 104% (active).
`O=C1/C(=C/c2ccc(Br)cc2)SC(=S)N1CCc1ccccc1` was tested, and the inhibition was 3.2% (inactive).
In the case of `CCOC(=O)c1c(Nc2ccc(C)cc2)csc1C`, the inhibition is reported as 5.4% (inactive).
`N#C/C(=C/c1cc(Cl)c(O)c(Cl)c1)C(=O)Nc1cccc(Br)c1` was tested, and the inhibition was 102% (active).
